Screening data: PubChem, NMMLSC
Bead autofluor = counter-screen for toxin protease inhibitors: compound fluorescence; compound autofluorescence counterscreen, microsphere flow cytometry; hits give high values; 360,000 tested, 3.1% active; fluorescence intensity (no concentration beside the values); in the data active means fluorescence intensity above about 16000; inconclusive means no clear call, values can overlap the other calls
BoNT F protease = BoNT/F light chain protease inhibitors, primary screen, biochemical, flow cytometry, MLPCN library; Multiplex microsphere protease cleavage assay; inhibition, % at 10 µM; 360,000 tested, 0.22% active; AID 588497, 2011; in the data active means inhibition above about 35%, passing the limit was not always enough; inconclusive means no clear call, values can overlap the other calls; further: plate controls were buffer without enzyme for full effect and enzyme alone for no effect
Anthrax LF inh2 = Bacillus anthracis LF protease inhibitors, primary screen, biochemical, multiplex microsphere, MLPCN library | Lethal factor (Bacillus anthracis), P15917 | multiplex microsphere protease cleavage assay | inhibition, % at 10 µM | 360,000 tested, 0.12% active; further: plate controls were buffer without enzyme for full effect and enzyme alone for no effect
BoNT A protease = BoNT/A light chain protease inhibitors, primary screen, biochemical, flow cytometry, MLPCN library. AID 588499, 2011. 360,000 tested, 0.17% active. Botulinum neurotoxin type A light chain protease (Clostridium botulinum A str. ATCC 3502). multiplex microsphere protease substrate cleavage. inhibition, % at 10 µM; further: plate controls were buffer without enzyme for full effect and enzyme alone for no effect
Starred values were filed as active, the others as inactive; ? = inconclusive. Most compounds without a hit are left out; they make up all but 3.5% or so of the library. Unless noted, no stated cut-off is given here; in the data, active means inhibition above about 30%; inconclusive means no clear call, values can overlap the other calls; inactive means below that.

SMILES	Bead autofluor	BoNT F protease	Anthrax LF inh2	BoNT A protease
Cc1ccc(S(=O)(=O)N2C[C@H]3C(=O)C[C@@H](c4ccccc4)N(S(=O)(=O)c4ccccc4)[C@H]3C[C@H]2c2ccccc2)cc1	5349	7	-7	-1
COc1ccc(CN(CC2CCCO2)C(=O)CN2C(=O)COc3ccccc32)cc1OC (configuration not stated)	3722	18	4	0
COc1ccc(-c2cc(-c3ccccc3)nc(NN)n2)cc1OC	3061	-16	-5	0
O=C1COc2ccc(C(=O)CSc3nnnn3-c3ccccc3)cc2N1	3143	-19	-3	0
CC(C)(C)NC(=O)c1ccc2nccnc2c1	16956*	-2	-1	-2
O=[N+]([O-])c1ccc(-c2nc(Cl)c3c(n2)CCCC3)o1	2969	4	-6	-1
CCc1ccc2c(c1)NC(=O)C2(C)Cc1ccccc1OC (configuration not stated)	2869	-3	-4	0
CC[C@@H](C)[C@H](NC(=O)Cc1c(C)c2c(cc(C)c3c(C)c(C)oc32)oc1=O)C(=O)O	3639	38*	-11	2
COc1cccc(-c2nnc3n2N=C(c2cc(OC)ccc2OC)CS3)c1	5429	-5	4	0
Cc1cc(NC(=O)CSc2nnc(CNc3cccc(C(F)(F)F)c3)n2Cc2ccco2)no1	17703*	-6	-4	-3
COc1ccc(-n2cnnc2SCC(=O)NC2CC2)cc1	3710	4	-3	0
COCCn1c(SCC(=O)Nc2ccc(F)cc2)nc2c(c1=O)SCC2	2973	0	-12	0
C=CCN1C(=O)CS/C1=N/c1nccs1	21993*	-6	-2	-6
COc1ccc(-n2c(=O)c3c4c(sc3n3cnnc23)CC(C)CC4)cc1 (configuration not stated)	15907	-3	-3	0
O=C(Cn1nnc(-c2ccc(CN3CCOCC3)cc2)n1)Nc1nc(-c2ccccc2)cs1	21308*	-1	-10	0
Cc1nn(Cc2c(F)c(F)c(F)c(F)c2F)c(C)c1NC(=O)c1cccc(COc2ccccc2Cl)c1	20980*	4	-10	3
Cc1cc(C(=O)CSc2nc3ccc(Cl)cc3[nH]2)c(C)n1C	23487*	-4	-9	-3
CCN(CC)S(=O)(=O)c1ccc(-c2nnc(SCC(C)=O)o2)cc1	16485*	-5	1	-1
CCCCOC(=O)Nc1cccc(Cl)c1C	21233*	-4	-3	-2
CC1=C(C(=O)c2ccccc2)C(c2cn(-c3ccccc3)nc2-c2ccc(Cl)cc2)NC(=S)N1 (configuration not stated)	19559*	-2	-5	2
C/C(=C\C(=O)Nc1cc(C)on1)c1ccccc1	22891*	-3	-2	-1
CN1CCN(CCC(=O)Nc2ccc(OCc3ccccc3)cc2)CC1	5490	6	4	0
O=S(=O)(c1ccc2ccccc2c1)N1CCN(C2Cc3ccccc3C2)CC1	2310	4	1	0
Cc1cccc2[nH]c3c(N4CCC5(CC4)OCCO5)ncnc3c12	22045*	-2	-4	?
CCOC(=O)C(=CNc1cc(C)ccc1C)C(=O)OCC	17727*	-6	-3	-3
SMILES	Bead autofluor	BoNT F protease	Anthrax LF inh2	BoNT A protease
CCc1ccccc1NC(=O)Cn1nc(C(F)(F)F)cc1C1CC1	16270*	-1	-2	?
Cc1ccc(-c2[nH]nc3c2C(c2ccsc2)C(C#N)=C(N)O3)cc1 (configuration not stated)	9623	-9	-13	-1
C[C@H](NC(=O)c1ccccc1Cl)C(=O)OC(C(=O)Nc1cc(C(F)(F)F)ccc1Cl)c1ccccc1 (some centres not stated)	2808	-18	1	0
CCOC(=O)c1ccc(NC(=O)N2CCCCC2)cc1	3015	-6	0	0
O=C(c1ccc(F)cc1)c1c[nH]c(C(=O)NCCCN2CCOCC2)c1	5926	-13	-2	0
O=C(C[C@H]1C(=O)N(Cc2ccccc2)C[C@@H]1Cc1ccccc1)Nc1ccc(Br)cc1	2908	5	-2	0
Cc1cc(NC(=O)CSc2nnc(-c3ccco3)n2Cc2ccccc2)no1	3763	-13	4	-1
COc1ccc(CCNC(=O)c2cc(-c3ccccc3OC)on2)cc1OC	24479*	-5	0	?
CCS(=O)(=O)N1CCN(C2Cc3ccccc3C2)CC1	22089*	0	-1	?
O=C1CCC2c3ccc4ccccc4c3CCN12 (configuration not stated)	20473*	-4	3	-2
CC(=O)c1cccc(NC(=O)C2CC(c3ccc(F)cc3)=NO2)c1 (configuration not stated)	4262	21	-4	0
COCc1nc2ccccc2n1Cc1ccccc1C	3212	-6	-2	0
O=C(Nc1ncnc2c1ncn2[C@@H]1O[C@H](/C=C/C(=O)N2CCN(c3ccc(F)cc3)CC2)[C@@H](O)[C@H]1O)c1ccccc1	5887	0	5	0
COc1ccc(OC)c(N/C(C)=C/C(=O)c2ccc(Br)cc2)c1	4241	-7	-5	-1
O=C(Nc1cccc(Cl)c1)c1ccc2sc([C@H]3C[C@H](O)[C@@H](CO)O3)nc2c1	2971	-2	11	0
CC(NC(=O)c1ccc(NC2=NC3CS(=O)(=O)CC3S2)cc1)c1ccccc1 (configuration not stated)	5950	-6	4	0
CCCc1nnc(NC(=O)Cn2c(=O)oc3cc(Br)ccc32)s1	21386*	4	-1	2
O=C(Nc1cccc(-c2nc3ccccc3[nH]2)c1)c1ccco1	25261*	-7	-8	-4
CCn1c(-c2cc3c(C(F)(F)F)nn(C)c3s2)n[nH]c1=S	16651*	-5	-3	-1
COn1c(-c2ccc(Cl)cc2)nc2ccc(Cl)cc21	23040*	-1	-2	0
Cc1ccc(S(=O)(=O)N2CCN(C(=O)N3CCOCC3)C2C)cc1 (configuration not stated)	23303*	-1	-1	-1
O=C(c1ccccc1)c1cc2ccc(O)cc2oc1=O	20651*	-3	-2	0
O=C(c1ccc(Cl)cc1)c1oc2ccccc2c1CS(=O)(=O)c1ccccc1	22160*	1	-4	0
Cn1c(N)c(C(=O)COC(=O)C2Cc3ccccc3CN2S(C)(=O)=O)c(=O)n(C)c1=O (configuration not stated)	3949	3	-5	0
COc1ccc(NC(=O)c2cc(C3CCCCN3S(=O)(=O)c3cccs3)on2)c(C)c1 (configuration not stated)	3503	3	-4	0
Cc1nn2c(N3CCN(C4CCCC4)CC3)cc(C(C)(C)C)nc2c1-c1ccccc1	23963*	-4	-10	?
Cc1ccc(-n2c(SCC(N)=O)nnc2-c2ccc(S(=O)(=O)N3CCCCC3)cc2)c(C)c1	16453*	0	-1	1
COc1ccc(C(=O)C(Cc2ccccc2)N(C)C)cc1 (configuration not stated)	16157*	1	-2	1
CCC1Oc2ccc(C)cc2N(CC(=O)NCC2COc3ccccc3O2)C1=O (configuration not stated)	5972	-1	-4	0
